From article PMC4336329 (PLoS ONE, 2015)
Screen size: about 310,000 compounds; about 14,000 (4.5%) showed an effect of 50% or more. Effects have a minus sign here. This is one part of a sample in which strong results are shown more often than they occur.

Molecular target: human ether-à-go-go-related gene (hERG) potassium channel (human, UniProt Q12809)
Assay: primary screen, population patch clamp on CHO cells stably expressing hERG; higher = less effect of the substance
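Further: peak tail current of the secondary pulse compared with the same well before compound.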

human ether-à-go-go-related gene (hERG) potassium channel, sequence (Q12809 whole entry, looked up): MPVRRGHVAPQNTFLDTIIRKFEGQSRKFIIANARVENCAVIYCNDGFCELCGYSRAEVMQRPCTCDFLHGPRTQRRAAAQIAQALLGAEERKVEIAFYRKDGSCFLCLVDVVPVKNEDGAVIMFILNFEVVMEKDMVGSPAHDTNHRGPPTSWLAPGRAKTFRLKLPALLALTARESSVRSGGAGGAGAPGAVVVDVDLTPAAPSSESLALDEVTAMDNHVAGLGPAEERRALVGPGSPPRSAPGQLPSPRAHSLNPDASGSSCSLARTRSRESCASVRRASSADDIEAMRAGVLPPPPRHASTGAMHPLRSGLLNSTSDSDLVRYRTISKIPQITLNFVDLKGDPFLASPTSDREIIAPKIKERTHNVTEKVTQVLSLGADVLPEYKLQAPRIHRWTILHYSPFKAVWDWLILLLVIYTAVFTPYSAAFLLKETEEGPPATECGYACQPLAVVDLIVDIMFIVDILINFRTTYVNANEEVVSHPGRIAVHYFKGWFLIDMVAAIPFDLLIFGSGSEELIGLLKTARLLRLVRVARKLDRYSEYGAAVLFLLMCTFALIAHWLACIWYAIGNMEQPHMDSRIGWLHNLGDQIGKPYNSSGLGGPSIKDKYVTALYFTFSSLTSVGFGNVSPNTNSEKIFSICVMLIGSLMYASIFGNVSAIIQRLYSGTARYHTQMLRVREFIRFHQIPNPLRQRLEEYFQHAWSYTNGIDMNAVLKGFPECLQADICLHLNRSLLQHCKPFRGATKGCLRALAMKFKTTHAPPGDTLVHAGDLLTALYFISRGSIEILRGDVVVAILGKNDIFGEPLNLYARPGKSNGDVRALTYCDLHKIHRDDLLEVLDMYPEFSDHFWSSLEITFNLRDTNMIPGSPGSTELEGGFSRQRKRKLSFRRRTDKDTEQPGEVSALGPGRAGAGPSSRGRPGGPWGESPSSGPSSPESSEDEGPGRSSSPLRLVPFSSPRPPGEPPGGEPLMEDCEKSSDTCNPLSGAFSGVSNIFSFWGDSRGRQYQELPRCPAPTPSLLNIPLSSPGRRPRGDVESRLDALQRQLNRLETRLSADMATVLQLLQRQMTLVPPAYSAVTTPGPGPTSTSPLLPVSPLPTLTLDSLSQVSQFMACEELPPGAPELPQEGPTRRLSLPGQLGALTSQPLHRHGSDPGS

Structure (SMILES)	hERG current change (%, negative = inhibition) at 10uM [%]
CNc1cnn(-c2ccc(C)cc2)c(=O)c1Sc1ccc(C)cc1	-8.7
O=C(C1CCCN(CCCc2ccccc2)C1)N1CCCCCC1.O=C(O)C(=O)O (stereo not drawn)	-46.2
C=C(C)C1Cc2c(C)nn(-c3ccccn3)c2C1 (stereo not drawn)	11
O=C(CSc1nnc(-c2ccco2)n1Cc1ccccc1)c1ccc(F)cc1	-45.7
CC1CN(Cc2ccc(C#N)cc2Cl)CC(C)O1.Cl (stereo not drawn)	0.479
COc1cc(/C=N/NC(=O)CN2CCOCC2)ccc1OCc1ccccc1	5.45
O=c1[nH]c(C2CCCN(S(=O)(=O)c3ccccc3)C2)nc2c1nnn2Cc1ccc(OC(F)(F)F)cc1 (stereo not drawn)	26.6
CN(CCNC(=O)c1cc2c(-c3ccccc3F)nn(C)c2s1)C1CCCCC1	-50.8
Cc1cc(C(=O)NC2CCCc3c2cnn3-c2ccc(C(C)(C)C)cc2)n[nH]1 (stereo not drawn)	-5.84
COc1cccc(-c2ccc(SCC(=O)NCCc3ccccc3)nn2)c1	-41.7
COc1ccc(-c2cc(=O)oc3cc(OC(C)C(=O)NCCCn4ccnc4)ccc23)cc1 (stereo not drawn)	-50.8
CSc1ccc(CNC(=O)C2Cc3cc(S(=O)(=O)N4CCCC4)ccc3N2C(C)=O)cc1 (stereo not drawn)	-38.2
Cc1cc(C(=O)O)c(S(C)(=O)=O)s1	-1.18
Cc1cc(F)ccc1N1CCC(N2CCN(C(C)C)C(CCO)C2)CC1 (stereo not drawn)	-24.7
O=C(N/N=C/c1c(O)n(CCC2=CCCCC2)c(=S)[nH]c1=O)c1ccccc1	7.94
CCc1nc(Nc2ccccc2OC)c2oc3ccccc3c2n1.Cl	12.5
O=NN1CCN(c2ccncc2S(=O)(=O)N2CCCCC2)CC1	10.6
CCOc1ccc(-c2nc(C)sc2CC(=O)O)cc1	11
COC(=O)C1=C(C(=O)OC)C(c2ccccc2O)c2sc(=O)[nH]c2S1 (stereo not drawn)	-55.9
COc1ccc(-n2cc(-c3ccc(OC(F)F)cc3)[n+]3c2CCCCC3)cc1.[Br-]	-76.3
CN1CCN(C(=O)C2=C[C@@H](c3ccc(C(F)(F)F)cc3)C[C@@H](OCc3ccc(CO)cc3)O2)CC1	-52.6
Cl.N=c1n(CCN2CCCCC2)c2ccccc2n1CC(O)COc1ccccc1 (stereo not drawn)	-68.2

Structure (SMILES)	hERG current change (%, negative = inhibition) at 10uM [%]
Cc1cc(=O)oc2cc(OCC(=O)NCCCn3ccnc3)ccc12	7.58
CCOc1cccc(CN2CCC(N3CCC(C(=O)NCC4CCCO4)CC3)CC2)c1 (stereo not drawn)	-10.5
CCN(CC)CC(O)Cn1c(C)c(-c2ccccc2)c2cc([N+](=O)[O-])ccc21.Cl (stereo not drawn)	-65.3
CCOC(=O)N1CCN(C(=O)CSc2nc3c([nH]c4ccccc43)c(=O)n2CCOC)CC1	-65.1
Cl.O=C(Cc1ccccc1)OCCN1CCOCC1	20.4
COc1ccc(-c2noc(-c3ccoc3C)n2)cc1	39.5
CC(C)(C)NC(=O)COC(=O)CCC(=O)c1ccc(F)cc1	12
O=C(c1ccc(C(F)(F)F)cc1)C1CCCN(C(=O)CCc2cnccn2)C1 (stereo not drawn)	-15.1
CC(C)C[C@H](NC(=O)c1nc[nH]c1C(=O)NC1CCN(C(=O)OC(C)(C)C)CC1)C(=O)OC(C)(C)C	-10.8
Cc1c(NC(N)=O)c(=O)n(-c2ccccc2)n1C	3.79
CN1CCC(NC(=O)c2cc(-c3cccc(Br)c3)nc3ccccc23)CC1	-69.7
Cc1ccc(NC(=O)N2CCN(C/C=C/c3ccccc3)CC2)cc1	-44.6
COc1cccc(-c2cccc(NC(=O)C3CCN(Cc4cccc(C)n4)CC3)c2)c1	-80.1
COc1ccc(C2c3[nH]c4ccccc4c3CCN2CCCn2cccn2)cc1C (stereo not drawn)	-38.9
Cc1noc(C)c1CSCC(=O)N(CCC(C)C)c1c(N)n(Cc2ccccc2)c(=O)[nH]c1=O	21.4
O=C(COC(=O)/C=C/c1ccc(F)cc1)NCc1cccs1	8.26
CCc1cc(C(=O)N2CCN(c3ccccc3OC)CC2)sc1C	-15
CC(NC(=O)c1ccc(Cl)cc1)c1nnc(SCC(=O)NC2=NCCS2)n1C (stereo not drawn)	22.3
O=C(Cc1ncc(C(F)(F)F)cc1Cl)N1CCN(c2ccccn2)CC1	-17.2
Cc1ccc(S(=O)(=O)N(C)C)cc1NC(=O)C(C)OC(=O)c1ccc2ccccc2n1 (stereo not drawn)	-26.8
Cc1ccnc2nc(C(=O)OCC(=O)Nc3ccc4c(c3)OC(F)(F)O4)nn12	-49.1
CC(NC(=O)C(=O)NCCCn1ccnc1)c1ccccc1 (stereo not drawn)	15.6

Structure (SMILES)	hERG current change (%, negative = inhibition) at 10uM [%]
CCCNC(=O)c1cc(Cl)c(NC(=O)C2=CSCCO2)cc1OC	16.5
O=C(NCCc1ccccc1)C1CCN(S(=O)(=O)c2ccc(-n3cnnn3)cc2)CC1	-66.3
O=C(O)C(=O)O.c1ccc2c(OCCCN3CCCCCC3)cccc2c1	-65.8
CC(C)CN(CC(C)C)c1ccc(C=C2C(=O)NC(=S)NC2=O)cc1[N+](=O)[O-]	9.99
NC(=O)C1CCN(C(=O)CCSCc2ccc(Cl)c(Cl)c2)CC1	-13.3
COc1cc(-c2nc3ccc4ccccc4c3c3c2CCC3)ccc1O	13.8
O=C(c1cc(-c2ccc(O)cc2)on1)N1CCN(c2ccc(F)cc2)CC1	-23.6
CCOc1ccc(N2CC(O)(c3ccc(F)cc3)[N+]3=C2CCCC3)cc1.[Br-] (stereo not drawn)	-71.6
COc1cc(C)c(CN2CCC(n3nccc3NC(=O)C3CC3)CC2)cc1C	-52.7
O=C(COC(=O)[C@H](Cc1ccccc1)N1C(=O)c2ccccc2C1=O)Nc1ccc2c(c1)OCO2	-8.45
Cn1cc(CN2CCC(CO)(CCCc3ccccc3)CC2)c(-c2ccccc2)n1	-66.3
OC(CNCc1ccc(F)cc1)(c1ccc(F)cc1)c1ccc(F)cc1	-33.7
Cn1c(=O)oc2cc(S(=O)(=O)N3CCC(C(=O)NCc4ccccc4)CC3)ccc21	-6.54
C=CCCC(=O)Nc1nc(C)c(-c2csc(Nc3ccc(Cl)cc3)n2)s1	14.9
CCC/C=N/Nc1nnc(Cc2ccc(OC)c(OC)c2)c(=O)[nH]1	27.2
Cc1cc(C)c(C(=O)N2CCCC(Nc3ccc(F)cc3)C2)o1 (stereo not drawn)	9.39
Cc1ccc(NC(=O)CSc2nc3ccccc3c3nc(CCc4c(C)n[nH]c4C)nn23)cc1F	-11.7
C/C=C/c1ccc(OCCCNC2CCCC2)c(OC)c1.O=C(O)C(=O)O	-57.6
O=C(Nc1ccccc1)NC1CCN(Cc2nnnn2C2CCCCC2)CC1	-29.2
O=C(CCNS(=O)(=O)c1cccs1)NC1CCN(Cc2ccccc2)CC1	9.19
CN1CCC(Oc2ccccc2Sc2ccc(C(F)(F)F)cc2)CC1.O=C(O)C(=O)O	-63.2
O=C(COc1ccccc1Cl)Nc1cccc(S(=O)(=O)NC2=NCCCCC2)c1	-5.14

Structure (SMILES)	hERG current change (%, negative = inhibition) at 10uM [%]
O=C(O)C1C2CCC(O2)C1C(=O)Nc1ccc(F)c(F)c1 (stereo not drawn)	26.5
CCN(CC(=O)Nc1ccccc1-c1ccccc1)Cc1nc2ccccc2c(=O)[nH]1	-23.4
O=C(NCc1ccccc1)c1ccc(Cl)c(NC2=NC3CS(=O)(=O)CC3S2)c1 (stereo not drawn)	-0.123
N#Cc1nc(COc2ccccc2Cl)oc1NCc1ccc(F)cc1	0.159
COC(=O)CCC(=O)Nc1ccccc1C(N)=O	23.1
N#Cc1ccccc1OCCCNC1CCCC1.O=C(O)C(=O)O	-11.5
O=C(OCC(=O)c1ccc(Cl)cc1Cl)c1cnccn1	-58.3
Cc1ccc(NC(=O)CCC(=O)N2CCOCC2)nc1	13
CC(C)CNC(=O)C1CCCN(S(=O)(=O)c2ccc(-n3cnnn3)cc2)C1 (stereo not drawn)	-0.697
CCOc1ccc(C(=O)CCC(=O)Nc2cc(C)ccn2)cc1	11.8
CC(Cc1cccs1)NC(=O)Nc1ccc(Cl)cc1 (stereo not drawn)	1.12
CC1(C)O[C@H]2CC(=O)OC[C@]23[C@H]2CC[C@@]4(C)[C@H](c5ccoc5)OC(=O)[C@H]5O[C@]54[C@]2(C)[C@@H](O)C[C@@H]13	17.1
O=C(O)C(NS(=O)(=O)c1cccc2nsnc12)c1ccccc1 (stereo not drawn)	16.1
CN(C(=O)COC(=O)CSc1ccc(C(N)=O)cc1[N+](=O)[O-])C1CCS(=O)(=O)C1 (stereo not drawn)	-11.4
Cl.c1ccc(-c2ccc(OCCN3CCOCC3)cc2)cc1	3.74
CN1CCN(C(=O)c2cc3ccccc3oc2=O)CC1	6.08
COc1cccc(C(=O)Nc2ccc(NC(=O)c3ccco3)cn2)c1	-15.1
CC(Sc1ccc(Cl)cc1)C(=O)NCC(c1ccco1)N1CCCCC1 (stereo not drawn)	-54.1
COc1ccc(CC(C)N2CCN(c3ccccc3)CC2)cc1OC (stereo not drawn)	-64
O=C(CSc1nc2ccc(NC(=O)C3CCCCC3)cc2s1)NCC1CCCO1 (stereo not drawn)	2.42
COc1ccc(CNC(=O)C[C@H]2C(=O)N(CCc3ccccc3)C[C@@H]2Cc2ccccc2)cc1	-53
